Reference: PubChem BioAssay (NCATS)
Records with an inconclusive call do not appear. A call without a number means that no potency is given here. Values without a mark were called inactive. Active and inactive are the calls of the source. Calls follow the shape of the dose curve; as a rule, active = well fitted inhibition curve with a large enough effect; inconclusive = small, poorly fitted or top-dose-only effect; inactive = no such curve, though single readings can be large or run the other way.

experiment: qHTS to identify inhibitors of the type 1 interferon - major histocompatibility complex class I in skeletal muscle: primary screen against the NCATS Mechanism Interrogation Plate v5.0 (MIPE) Libary (AID 1347411); details: iHSKM cells + IFN-b, HiBiT-tagged MHC-I luminescence, 24 h; series mostly up to 45.8 µM; also: nearly all actives have a fitted effect of over 65% in size
Summary of the method: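 Seed engineered human myoblasts (HLA-B HiBit) in medium without dexamethasone containing 4 ng/ml IFN-beta; after 1 hr add compound titrations (top 46 uM final). Incubate 24 hrs at 37 C, lyse 10 min with HiBiT reagent, read luminescence.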
Potency is read from the fitted curve at half-maximal effect.

SMILES | Potency | activity change, negative = inhibition
CN1C(=O)c2sccc2N(C)c2nc(Nc3ccc(S(N)(=O)=O)cc3)ncc21 | 26.2 µM (active) | –
Cc1nc(NC(=O)N2CCCC2C(N)=O)sc1-c1ccnc(C(C)(C)C(F)(F)F)c1 (stereo not given) | 4.66 µM (active) | –
O=C(O)C1=CO[C@@H](O[C@@H]2O[C@H](CO)[C@@H](O)[C@H](O)[C@H]2O)[C@@H]2C(CO)=CC[C@H]12 | inactive | –
O=C([C@@H](Cc1cccc(C(F)(F)F)c1)NS(=O)(=O)c1cc(F)c2c(c1)CCNC2)N1CCCC1 | inactive | –
FC(F)(F)c1ccc(CNc2ccc(Cc3c[nH]c4ncc(Cl)cc34)cn2)cn1 | inactive | –
CCNC(=O)C#Cc1ccc2c(C(=Nc3ccc(CN(C)C)cc3)c3ccccc3)c(O)[nH]c2c1 | 4.04 µM (active) | –
COc1ccc(-n2c(SCCCN3C(=O)c4cccc5cccc(c45)C3=O)nnc2-c2ccncc2)cc1 | inactive | –
O=C(NCCCNc1nc(Nc2cccc(CN3CCOCC3)c2)ncc1C1CC1)C1CCC1 | inactive | –
Fc1ccc(-c2nc(-c3ccccc3F)[nH]c2-c2ccncc2)cc1 | inactive | –
CC#C[C@@H](CC(=O)O)c1ccc(OCc2cccc(-c3ccc(C(F)(F)F)cc3)c2)cc1 | inactive | –
C1=C/COCc2cc(ccc2OCCN2CCCC2)Nc2nccc(n2)-c2cccc(c2)COC/1 | 2.34 µM (active) | –
Fc1ccc2[nH]ccc2c1-c1nc(N2CCOCC2)c2sc(CN3CCN(CC4CC4)CC3)cc2n1 | 33 µM (active) | –
CCn1c(N)c(C(=O)NC)c(=O)c2ccc(C#CC(C)(O)COC)nc21 (stereo not given) | inactive | –
COc1ccc(CNc2nc(N(CCO)CCO)nc3c2ncn3C(C)C)cc1 | 4.66 µM (active) | –
COc1ccccc1C(=O)Nc1cc2c(cc1N1CCCC1)n(C)c(=O)n2C | inactive | –
Nc1nccc(-c2c(-c3ccc(F)cc3)ncn2C2CCCCC2)n1 | inactive | –
CC(C)NC(=O)COc1cccc(-c2nc(Nc3ccc4[nH]ncc4c3)c3ccccc3n2)c1 | inactive | –
Cn1ncnc1[C@H]1c2n[nH]c(=O)c3cc(F)cc(c23)N[C@@H]1c1ccc(F)cc1 | inactive | –
O=C(Nc1ccc2[nH]nc(-c3ccncc3)c2c1)[C@@H]1CCN(CC(=O)N2CCN(c3ccc(-c4ncccn4)cc3)CC2)C1 | inactive | –
C=CC(=O)Nc1cccc(Nc2nc(Nc3ccc(NC4CN(CCF)C4)cc3OC)ncc2C(F)(F)F)c1 | 16.5 µM (active) | –
CS(=O)(=O)c1ccc(Oc2cc(F)cc(C#N)c2)c2c1[C@H](O)C(F)(F)C2 | inactive | –
Cc1ccc(C(=O)Nc2ccc(CN3CCN(C)CC3)c(C(F)(F)F)c2)cc1C#Cc1cnc2[nH]ncc2c1 | 0.117 µM (active) | –
CC1(C)CN(C(=O)c2ccc(-c3cccc4nc(NC(=O)C5CC5)nn34)cc2)C1 | 4.15 µM (active) | –
NC(=O)c1cnc(N[C@@H]2CCCC[C@@H]2N)nc1Nc1cccc(-n2nccn2)c1 | 13.1 µM (active) | –
Cc1cc(-c2cc(OC(=O)c3ccccc3)ccc2Cl)cc2nnc(Nc3ccc(OCCN4CCCC4)cc3)nc12 | inactive | –
COc1c(C)cc(NC(=O)c2nn(Cc3ccc(F)cc3)c3c2CN(C(=O)c2ccc[nH]2)C[C@]3(C)C(N)=O)cc1C | – | -14.7% [at 8.44 µM]
CS(=O)(=O)Nc1cc2occ(NC=O)c(=O)c2cc1Oc1ccccc1 | inactive | –
O=C(Cc1cccc(OC(F)(F)F)c1)Nc1ccc(CCCCc2nnc(NC(=O)Cc3ccccn3)s2)nn1 | inactive | –
CCOC(=O)[C@@]1(CCCCCCOc2ccc(Cl)cc2)CO1 | inactive | –
COc1cc(OC)c2c(=O)[nH]c(-c3cc(C)c(OCCO)c(C)c3)nc2c1 | inactive | –
